Where “and” joins values, the source holds several entries; their conditions need not be identical. Equal entries are not always repeated. Results filed as inconclusive are left out. A call without a number means that no potency is given here. Where a structure was tested more than once in an assay, its records may differ in their call. Calls of active or inactive are those of the source. Unless noted, the call rests on the fitted dose curve; in most records, active means well fitted cell-killing curve with a large enough effect in the repeat runs; inconclusive means weak or mixed curves, or effect the other way; inactive means no such curve, though single readings can be large or run the other way.
molecular target: Peroxisome proliferator-activated receptor delta (Homo sapiens) (UniProt Q03181); assay: qHTS assay to identify small molecule antagonists of the peroxisome proliferator-activated receptor delta (PPARd) signaling pathway (AID 743215; active means well fitted inhibition curve with a large enough effect in the signal ratio in the repeat runs, not every such curve was filed as active; the % refers to the signal ratio;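 further: cells stimulated with agonist L165041 at 300 nM final during compound exposure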; further: potency means the concentration at half of the fitted maximal effect); details: HEK293H PPARd-UAS-bla, beta-lactamase FRET ratio, antagonist, 17 h; series mostly up to 62 µM; ratio activity, negative = inhibition: at the top concentration
Method in brief: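 Screen format: qHTS, antagonist mode. HEK293H PPARd-bla cells received compound and 300 nM L165041 (final), 17 h, 37 C. Beta-lactamase detected via FRET substrate fluorescence, 2 h, room temperature.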

Peroxisome proliferator-activated receptor delta (Homo sapiens), sequence (Q03181 whole entry, looked up): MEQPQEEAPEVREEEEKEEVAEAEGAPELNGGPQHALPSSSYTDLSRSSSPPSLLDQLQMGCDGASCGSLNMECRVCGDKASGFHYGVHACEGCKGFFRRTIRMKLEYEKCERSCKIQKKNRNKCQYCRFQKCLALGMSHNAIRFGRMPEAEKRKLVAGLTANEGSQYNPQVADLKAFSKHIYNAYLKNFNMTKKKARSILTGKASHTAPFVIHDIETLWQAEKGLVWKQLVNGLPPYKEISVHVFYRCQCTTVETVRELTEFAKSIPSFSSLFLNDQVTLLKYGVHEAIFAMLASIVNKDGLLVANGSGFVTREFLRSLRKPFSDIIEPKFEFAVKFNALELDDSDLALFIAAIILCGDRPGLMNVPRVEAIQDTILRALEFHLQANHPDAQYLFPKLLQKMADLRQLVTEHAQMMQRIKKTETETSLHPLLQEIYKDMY

Row | SMILES | Potency | ratio activity, negative = inhibition
1 | CN(C)c1nc(N(C)C)nc(N(C)C)n1 | inactive | 
2 | CN(C)CCN(Cc1cccs1)c1ccccn1 | inactive | 
3 | CC(C)(C)NC(=O)[C@H]1CC[C@H]2[C@@H]3CC[C@H]4NC(=O)C=C[C@]4(C)[C@H]3CC[C@]12C | inactive | 
4 | c1cc(-c2ccncc2)ccn1 | inactive | 
5 | NC=O |  | -2.14% [at 80.4 µM] (inactive)
6 | c1ccc2cc(Nc3ccc(Nc4ccc5ccccc5c4)cc3)ccc2c1 | inactive | 
7 | O=C(Nc1ccc(Cl)cc1)Nc1ccc(Cl)c(Cl)c1 | 19.4 µM (active) | 
8 | COC(C)COC(C)COC(C)CO (configuration not stated) | inactive | 
9 | Nc1ncnc2nc[nH]c12 | inactive | 
10 | OCCO |  | 15.7% [at 80.4 µM] (inactive)
11 | O=C1OC2(c3cc(Br)c(O)c(Br)c3Oc3c2cc(Br)c(O)c3Br)c2c(Cl)c(Cl)c(Cl)c(Cl)c21 |  | -29.5% (inactive)
12 | Cc1c(C(N)=O)cc([N+](=O)[O-])cc1[N+](=O)[O-] | inactive | 
13 | COc1ccc(C(=O)CC(=O)c2ccc(C(C)(C)C)cc2)cc1 | inactive | 
14 | CCC(C)c1ccccc1O (configuration not stated) | inactive | 
15 | Nc1ccccc1N |  | 9.25% [at 80.4 µM] (inactive)
16 | CC(=O)C1(C)CC2=C(CCCC2(C)C)CC1C (configuration not stated) | inactive | 
17 | OC1CCCCCCCCCCC1 | inactive | 
18 | Cc1c(OCC(F)(F)F)ccnc1CS(=O)c1nc2ccccc2[nH]1 (configuration not stated) | inactive | 
19 | O=CCCCC=O | inactive | 
20 | NNc1ccc(C(=O)O)cc1 | inactive | 
21 | O=Cc1ccccc1O | inactive | 
22 | Cc1cc2nc3c(=O)[nH]c(=O)nc-3n(C[C@H](O)[C@H](O)[C@H](O)CO)c2cc1C |  | -0.144% (inactive)
23 | COc1cccc2c1C(=O)c1c(O)c3c(c(O)c1C2=O)C[C@@](O)(C(=O)CO)C[C@@H]3O[C@H]1C[C@H](N)[C@H](O)[C@H](C)O1 | 1.55 µM (active) and 2.98 µM (active) | 
24 | CC(=O)O[C@]1(C(C)=O)CC[C@H]2[C@@H]3C=C(Cl)C4=CC(=O)[C@@H]5C[C@@H]5[C@]4(C)[C@H]3CC[C@@]21C |  | -13.8% (inactive)

molecular target: Bile acid receptor (Homo sapiens) (UniProt Q96RI1); assay: qHTS assay to identify small molecule antagonists of the farnesoid-X-receptor (FXR) signaling pathway (AID 743217; active means well fitted inhibition curve with a large enough effect in the signal ratio in the repeat runs, not every such curve was filed as active; the % refers to the signal ratio); details: HEK293T FXR-UAS-bla, beta-lactamase ratio, CDCA-stimulated, 16 h; series mostly up to 62.6 µM; activity change, negative = inhibition: at the top concentration
Method in brief: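 Quantitative HTS, beta-lactamase reporter format: FXR-UAS-bla HEK 293T cells co-treated 16 h at 37 °C with compounds and 50 uM final chenodeoxycholic acid, then read by B/G FRET fluorescence.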

Bile acid receptor (Homo sapiens), sequence (Q96RI1 whole entry, looked up): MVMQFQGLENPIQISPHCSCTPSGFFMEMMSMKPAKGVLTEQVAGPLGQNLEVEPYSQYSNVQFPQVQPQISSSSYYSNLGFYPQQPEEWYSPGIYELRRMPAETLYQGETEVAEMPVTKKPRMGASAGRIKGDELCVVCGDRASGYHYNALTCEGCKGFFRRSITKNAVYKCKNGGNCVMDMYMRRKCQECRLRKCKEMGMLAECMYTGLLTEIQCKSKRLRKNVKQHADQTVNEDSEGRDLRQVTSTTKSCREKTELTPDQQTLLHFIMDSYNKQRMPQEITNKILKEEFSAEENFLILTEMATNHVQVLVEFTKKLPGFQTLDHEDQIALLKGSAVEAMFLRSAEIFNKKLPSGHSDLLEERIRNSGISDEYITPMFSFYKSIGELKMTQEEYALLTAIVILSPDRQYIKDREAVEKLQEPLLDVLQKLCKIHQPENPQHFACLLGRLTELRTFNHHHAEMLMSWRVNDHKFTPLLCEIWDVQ

Row | SMILES | Potency | activity change, negative = inhibition
25 | c1ccc2sc(SSN3CCOCC3)nc2c1 | inactive | 
26 | CN(C)c1nc(N(C)C)nc(N(C)C)n1 | inactive | 
27 | CC(=O)Oc1ccccc1C(=O)Nc1ncc([N+](=O)[O-])s1 |  | -0.0618% (inactive)
28 | NC=O | inactive | 
29 | c1ccc2cc(Nc3ccc(Nc4ccc5ccccc5c4)cc3)ccc2c1 |  | -4.96% [at 81.1 µM] (inactive)
30 | COC(C)COC(C)COC(C)CO (configuration not stated) | inactive | 
31 | Nc1ncnc2nc[nH]c12 | inactive | 
32 | OCCO | inactive | 
33 | Cc1c(OCC(F)(F)F)ccnc1CS(=O)c1nc2ccccc2[nH]1 (configuration not stated) | inactive | 
34 | O=CCCCC=O | inactive | 
35 | Cc1cccc(N(C)C(=S)Oc2ccc3ccccc3c2)c1 |  | -19.9% (inactive)
36 | Cc1cc2nc3c(=O)[nH]c(=O)nc-3n(C[C@H](O)[C@H](O)[C@H](O)CO)c2cc1C |  | 7.28% (inactive)

test system: not listed separately; assay: qHTS assay to identify small molecule agonists of the farnesoid-X-receptor (FXR) signaling pathway - cell viability counter screen (AID 743218); details: FXR-bla HEK293T viability, CellTiter-Glo luminescence, 16 h; series mostly up to 62.6 µM; viability change, negative = cytotoxic: at the top concentration; further: nearly all actives have a fitted effect of over 45% in size; further: potency means the concentration at half of the fitted maximal effect
Method in brief: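 Same-well cytotoxicity check on FXR-UAS-bla HEK 293T cells: 5 h attachment, 16 h compound at 37 C, CellTiter-Glo luminescence read at room temperature after 30 min.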

Row | SMILES | Potency | viability change, negative = cytotoxic
37 | c1ccc2sc(SSN3CCOCC3)nc2c1 | inactive | 
38 | Nc1ncn([C@@H]2O[C@H](CO)[C@@H](O)[C@H]2O)c(=O)n1 | inactive | 
39 | CN(C)c1nc(N(C)C)nc(N(C)C)n1 |  | -6.22% [at 5.95 µM] (inactive)
40 | CN(C)CCN(Cc1cccs1)c1ccccn1 | inactive | 
41 | CC(C)(C)NC(=O)[C@H]1CC[C@H]2[C@@H]3CC[C@H]4NC(=O)C=C[C@]4(C)[C@H]3CC[C@]12C | inactive | 
42 | CCCCC(CC)COCC1CO1 (configuration not stated) | inactive | 
43 | COC(=O)Nc1nc2ccc(S(=O)c3ccccc3)cc2[nH]1 (configuration not stated) | inactive | 
44 | c1cc(-c2ccncc2)ccn1 | inactive | 
45 | OC[C@H]1O[C@@H]2O[C@H]3[C@H](O)[C@@H](O)[C@@H](O[C@H]4[C@H](O)[C@@H](O)[C@@H](O[C@H]5[C@H](O)[C@@H](O)[C@@H](O[C@H]6[C@H](O)[C@@H](O)[C@@H](O[C@H]7[C@H](O)[C@@H](O)[C@@H](O[C@H]8[C@H](O)[C@@H](O)[C@@H](O[C@H]1[C@H](O)[C@H]2O)O[C@@H]8CO)O[C@@H]7CO)O[C@@H]6CO)O[C@@H]5CO)O[C@@H]4CO)O[C@@H]3CO |  | 4.07% [at 81.1 µM] (inactive)
46 | NC=O | inactive | 
47 | COC(=O)C1=C(C)NC(C)=C(C(=O)OCCN(C)Cc2ccccc2)C1c1cccc([N+](=O)[O-])c1 (configuration not stated) | 24.4 µM (active) and 29.8 µM (active) | 
48 | c1ccc2cc(Nc3ccc(Nc4ccc5ccccc5c4)cc3)ccc2c1 |  | -0.46% (inactive)
49 | O=C(Nc1ccc(Cl)cc1)Nc1ccc(Cl)c(Cl)c1 | inactive and 2.66 µM (active) | 
50 | COC(C)COC(C)COC(C)CO (configuration not stated) | inactive | 
51 | CC(=O)CC/C=C(\C)CCC=C(C)C | inactive | 
52 | Nc1ccc(Nc2ccccc2)cc1 | inactive | 
53 | Nc1ncnc2nc[nH]c12 |  | 2.52% (inactive)
54 | OCCO | inactive | 

Row | SMILES | Potency | viability change, negative = cytotoxic
55 | O=C1OC2(c3cc(Br)c(O)c(Br)c3Oc3c2cc(Br)c(O)c3Br)c2c(Cl)c(Cl)c(Cl)c(Cl)c21 |  | 0.0626% (inactive)
56 | CCCCOCCOCCO | inactive | 
57 | Cc1c(C(N)=O)cc([N+](=O)[O-])cc1[N+](=O)[O-] | inactive | 
58 | COc1ccc(C(=O)CC(=O)c2ccc(C(C)(C)C)cc2)cc1 |  | -1.37% (inactive)
59 | CCC(C)c1ccccc1O (configuration not stated) | inactive | 
60 | CC(=O)C1(C)CC2=C(CCCC2(C)C)CC1C (configuration not stated) | inactive | 
61 | OC1CCCCCCCCCCC1 | inactive | 
62 | CCCCc1oc2ccccc2c1C(=O)c1cc(I)c(OCCN(CC)CC)c(I)c1 | 34.9 µM (active) and 18.8 µM (active) | 
63 | Cc1c(OCC(F)(F)F)ccnc1CS(=O)c1nc2ccccc2[nH]1 (configuration not stated) |  | 7.2% (inactive)
64 | O=C(c1ccccc1)c1ccccc1O | inactive | 
65 | O=CCCCC=O | inactive | 
66 | NNc1ccc(C(=O)O)cc1 | inactive | 
67 | O=Cc1ccccc1O |  | -0.226% (inactive)
68 | Cc1cccc(N(C)C(=S)Oc2ccc3ccccc3c2)c1 |  | -29.1% (inactive)
69 | Cc1cc2nc3c(=O)[nH]c(=O)nc-3n(C[C@H](O)[C@H](O)[C@H](O)CO)c2cc1C | inactive | 
70 | COc1cccc2c1C(=O)c1c(O)c3c(c(O)c1C2=O)C[C@@](O)(C(=O)CO)C[C@@H]3O[C@H]1C[C@H](N)[C@H](O)[C@H](C)O1 |  | 21.9% (inactive)
71 | CN(C)C(=N)N=C(N)N |  | 9.24% (inactive)
72 | CC(=O)O[C@]1(C(C)=O)CC[C@H]2[C@@H]3C=C(Cl)C4=CC(=O)[C@@H]5C[C@@H]5[C@]4(C)[C@H]3CC[C@@]21C | inactive | 
